In the library only some 11% were active in any assay of this set; here they are far more common.
AmpC detergent: AmpC beta-lactamase inhibition with detergent present. Potency, µM (series often up to 114 µM), inactives show at the top dose activity change, negative = inhibition, actives largely listed as inhibitors. AmpC hydrolysis of nitrocefin, absorbance 480 nm, 0.01% Triton. AID 485294. P00811. 0.041% of 370,000 active;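 also: 0% = no-compound wells and -100% = no-enzyme wells; nearly all actives have a fitted effect of over 25% in size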
Target sequence (P00811 whole entry, looked up): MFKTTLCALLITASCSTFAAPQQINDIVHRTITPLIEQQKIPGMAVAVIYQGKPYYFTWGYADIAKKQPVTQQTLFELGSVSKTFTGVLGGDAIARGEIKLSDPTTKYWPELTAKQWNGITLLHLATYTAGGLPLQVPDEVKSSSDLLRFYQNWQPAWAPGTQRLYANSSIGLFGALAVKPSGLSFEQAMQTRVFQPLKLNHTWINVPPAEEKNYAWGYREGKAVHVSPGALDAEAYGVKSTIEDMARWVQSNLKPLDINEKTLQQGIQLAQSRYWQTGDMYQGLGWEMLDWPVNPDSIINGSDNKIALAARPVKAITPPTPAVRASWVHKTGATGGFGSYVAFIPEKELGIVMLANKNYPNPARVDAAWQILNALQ
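AmpC (5.3 nM in the dispensed reagent) in 20 mM phosphate pH 7.0 with 0.01% (detergent screen) or 0.0001% Triton X-100 was preincubated with compounds for 15 min at room temperature. Nitrocefin was then added from an 800 uM solution, and hydrolysis was followed at 480 nm.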
Pf growth 48h: P. falciparum growth inhibition at 48 hours (one generation); 5.9% of 310,000 active; Potency, µM (doses to about 28.7 µM), without a hit: at the highest dose activity change, negative = inhibition, hits mostly inhibitors; P. falciparum luciferase growth in erythrocytes, 48 h; AID 504832
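A one-generation exposure of luciferase-tagged malaria parasites in RPMI 1640/Albumax erythrocyte culture, 37 C and 5% CO2. Inhibition is inferred from decreased luminescence after adding detection reagent.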
Pf growth 96h: P. falciparum growth inhibition at 96 hours; 6.9% of 320,000 active; AID 504834; Potency, µM (doses to about 28.7 µM), for the others: at the highest dose activity change, negative = inhibition, most hits filed as inhibitors; P. falciparum luciferase reporter growth, 96 h
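Compounds incubated with erythrocytes infected by luciferase-expressing P. falciparum (2% hematocrit, 0.05% parasitemia final) for 96 hours, 37 C in 5% CO2. Growth inhibition scored as decreased luciferase luminescence.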
AMA1-RON2 inh: inhibitors of Plasmodium falciparum AMA1-RON2 interaction. AlphaScreen AMA1-biotinylated RON2 peptide binding. Potency, µM (series often up to 58.2 µM), inactives show top-dose activity change, negative = inhibition, hits mostly inhibitors. 0.2% of 360,000 active;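 also: 0% = vehicle wells and -100% = peptide control; nearly all actives have a fitted effect of over 45% in size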
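AMA1 (3D7) with his tag at 25 nM final met compounds first, then biotinylated RON2 peptide at 25 nM; detection used donor plus acceptor beads, 10 µg/mL apiece, read by AlphaScreen after 30 min at room temperature.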
AmpC inh no detg: inhibitors of E. coli AmpC beta-lactamase without detergent; P00811; AmpC nitrocefin hydrolysis, absorbance 480 nm, 0.0001% Triton; Potency, µM (top dose mostly 57.1 µM), without a hit: at the highest dose activity change, negative = inhibition, actives largely listed as inhibitors; 0.52% of 330,000 active;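 also: plate controls were no compound for no effect and no enzyme for full effect; nearly all actives have a fitted effect of over 20% in size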
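AmpC (5.3 nM in the dispensed reagent) in 20 mM phosphate pH 7.0 with 0.01% (detergent screen) or 0.0001% Triton X-100 was preincubated with compounds for 15 min at room temperature. Nitrocefin was then added from an 800 uM solution, and hydrolysis was followed at 480 nm.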
HCV inh: inhibitors of hepatitis C virus infection. Potency, µM (series often up to 41.8 µM), for the others: at the highest dose activity change, negative = inhibition, most hits filed as inhibitors. Huh7.5.1 HCVcc-Cre infection, luciferase reporter, 44 h. 3.4% of 340,000 active
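1,000 cells/well; 4 h culture; + compound; + HCVcc-Cre (~0.5 moi); 44 h; luciferase substrate, RT 15 min; read 15 sec.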
* = called active by the depositor; ? = inconclusive; · = no result shown; [ ] = another dose, or the depositor's remark. Calls follow the shape of the dose curve; as a rule, active = well fitted curve in the direction sought with a large enough effect; inconclusive = small, poorly fitted or top-dose-only effect, or another doubt; inactive = no such curve, though single readings can be large; an effect the other way counts as inactive or inconclusive. Unless noted, % is scaled to controls: 0 for no effect and ±100 for the full control effect; potency is read from the fitted curve at half-maximal effect.

SMILES	AmpC detergent	Pf growth 48h	Pf growth 96h	AMA1-RON2 inh	AmpC inh no detg	HCV inh
CCN(CC)c1ccc(NC(=O)COc2ccccc2C#N)cc1S(=O)(=O)Nc1ccc(OC)cc1	?	8.3µM*	4.1µM*	7%	-26%	?
CC(=O)Nc1cccc(NC(=O)CSc2nnnn2Cc2ccccc2)c1	-10%	33%	5.9µM*	13%	-18%	?
O=C(c1cn(-c2ccccc2)nc1-c1cccs1)N1CCN(c2ccc(F)cc2)CC1	23%	?	9.3µM*	-13%	7%	?
CCc1nc2ccccc2n1Cc1cc(=O)n2cc(C)ccc2n1	?	-17%	1.7µM*	10%	1%	-4%
Clc1cccc(-c2cc3nc4c(c(N5CCN(c6cnccn6)CC5)n3n2)CCCC4)c1	-10%	2.1µM*	-20%	-1%	-17%	7%
COCCN(CCOC)C(=O)c1cc2c(=O)n3ccccc3nc2n1C	3%	·	·	·	·	·
Cc1ccccc1CNC(=O)C(=O)NCCC1CCCCN1S(=O)(=O)c1ccccc1 (stereo not drawn)	0%	13µM*	?	2%	-9%	?
O=C(c1ccccc1)N1CCN(C(=O)c2ccccc2)c2ccccc21	·	·	·	5%	·	3.2µM*
COc1ccccc1N1C(N)=NC(N)=NC1(C)C	-1%	?	10%	11%	-5%	2%
OCC1(CCCc2ccccc2)CCN(Cc2cnc(N3CCOCC3)s2)CC1	1%	-8%	9.3µM*	-17%	55%	?
CCOc1ccccc1CNC(=O)c1cc2c(=O)n(Cc3ccco3)ccc2nc1C	7%	·	·	·	·	·
CC(C)(C)NC(=O)C1CCN(C(=O)c2ccc(-c3ccccc3)cc2)CC1	?	9.3µM*	·	0%	113%	?
COc1ccc(S(=O)(=O)Nc2cc3c(C(C)=O)c(C)oc3c3ccccc23)cc1	-4%	·	?	11%	-32%	18µM*
COc1ccc(C2Nc3ccccc3C(=O)N2Cc2ccco2)cc1COc1ccc([N+](=O)[O-])cc1 (stereo not drawn)	-8%	?	5.9µM*	-2%	-29%	?
Oc1[nH]c2ccccc2c1N=NC(=S)NCCc1ccccc1	?	-13%	0%	-5%	25µM*	-16%
COc1ccc(NC(=O)c2ccccc2F)cc1Cl	-12%	·	2%	-3%	-22%	-8%
CCN1CCN(C(=O)Nc2ccc(Cc3ccc(NC(=O)N4CCN(CC)CC4)cc3)cc2)CC1	-7%	?	10µM*	?	54%	?
COc1ccc(Cn2c(=O)c3oc4ccccc4c3n(CC(=O)Nc3cc(C)cc(C)c3)c2=O)cc1	-2%	·	·	·	·	·
Nc1nc(Nc2ccccc2Br)nc(C(F)(F)F)n1	?	47%	10µM*	-5%	-9%	?
Cc1ccccc1NC(=O)Cc1nc(CSc2nnc(C3CCCCC3)n2N)cs1	-15%	13µM*	7.4µM*	44%	-3%	-5%
Cc1ccc(C)c(CN2CCC(CNC(=O)Nc3ccc(Br)cc3F)CC2)c1	0%	13µM*	-13%	-2%	-12%	?
CCCCn1nc2cc(C(=O)NCc3cc(C(F)(F)F)cc(C(F)(F)F)c3)ccc2c1OC	1%	?	-21%	-3%	5.6µM*	?
O=C(NC1CCCCC1)c1ccc(-c2ccccc2F)o1	·	·	·	-2%	-12%	0.71µM*
Cc1cc(Cl)c2oc(C(=O)NC3CCC(O)CC3)c(C)c2c1 (stereo not drawn)	-5%	36%	0%	8%	148%	14µM*
COc1ccc(C2c3[nH]c4ccc(OC)cc4c3CCN2C(=O)Nc2ccccc2)cc1 (stereo not drawn)	25%	·	·	·	·	·
SMILES	AmpC detergent	Pf growth 48h	Pf growth 96h	AMA1-RON2 inh	AmpC inh no detg	HCV inh
COc1ccc(NC(=O)CSc2nc(-c3ccc(OC)cc3)cc(=O)[nH]2)cc1	5%	·	·	·	·	·
COc1ccc(NC(=O)N2CCN(c3ccc([N+](=O)[O-])cc3)CC2)cc1OC	1%	16%[5.75 µM]	?	17%	25%	10µM*
COC(=O)CCC(=O)OC1(C)C(=O)C=C2C=C(C3CC3)N(CCCCO)C=C2C1=O (stereo not drawn)	1%	?	7.4µM*	3%	-1%	21%
CCc1ccc(OCC(=O)NC(NC(=S)Nc2ccccc2)C(Cl)(Cl)Cl)cc1 (stereo not drawn)	?	13µM*	0%	5%	-32%	?
COc1ccccc1-n1c(/C=C/c2ccccc2)nc2ccccc2c1=O	5%	·	·	·	·	·
CCc1nn(CC(=O)Nc2ccc(C)cc2C)c(=O)c2cc3sccc3n12	23%	·	·	·	·	·
COc1ccc(CN2Cc3cnnn3-c3ccccc3C2C#N)cc1 (stereo not drawn)	·	·	·	3%	·	4µM*
Cc1ccc(NC(=O)C(NC2CCCC2)c2ccccc2)cc1Cl (stereo not drawn)	7%	13µM*	12µM*	-2%	-6%	-14%
COc1ccc(NC(=O)c2ccc(=O)[nH]c2)cc1S(=O)(=O)N1CCCCC1	-4%	2%	-8%	·	-33%	4%
COC(=O)c1ccc(NC(=O)CN2C(=O)CC(c3ccccc3)Sc3ccccc32)cc1 (stereo not drawn)	2%	·	·	·	·	·
CC(C)(C)OC(=O)N1CCC(c2c(C(=O)N3CCC(c4ccccc4)C3)cnn2-c2cccc(Cl)c2)CC1 (stereo not drawn)	21%	·	·	·	·	·
CC(C)Sc1ncc(Cl)c(C(=O)N(Cc2ccc(N(C)C)cc2)C2CCS(=O)(=O)C2)n1 (stereo not drawn)	10%	·	·	·	·	·
CN(C)C(=S)SSC(=S)N(C)C	79µM*	0.85µM*	0.76µM*	-2%	?	2%
Cc1cc(C)c(NC(=O)Cn2nc(-c3ccncc3)ccc2=O)c(C)c1	5%	·	·	·	·	·
CCn1c(N2CCN(S(=O)(=O)c3ccc(OC)cc3)CC2)nc2ccccc21	-8%	?	12µM*	-6%	12%	10µM*
O=C(NCc1cccc(Cl)c1)C1CCC(=O)N(CCCN2CCOCC2)C1 (stereo not drawn)	?	-1%	9%	17%	-5%	21%
COc1ccc(NC(=O)C2CC(=O)N(C)C(=Nc3ccc4c(c3)OCO4)S2)cc1 (stereo not drawn)	-6%	10µM*	?	-4%	18%	8%

Source: PubChem BioAssay
